# Measured values reported in PubChem BioAssay (EPA / NIEHS).
# Values joined by “and” are separate entries in the source; they are usually repeats but may differ in a detail not shown here. Equal values may be shown once. Records with an inconclusive call do not appear. A structure can be active in one record and inactive in another. Active and inactive are the calls of the source. The calls were made as follows, unless noted: active = hit-call score of the fitted dose curve at least 0.9, where 1 is the maximum; inactive = score below 0.9.
# Tests used:
# [1] = target: human RAR-related Orphan Receptor gamma (RORg), RORC (gene 6097) (UniProt P51449); experiment: ATG_RORg_TRANS: Attagene TRANS-FACTORIAL HepG2 Assay for human RAR-related Orphan Receptor gamma (RORg) (AID 2283011; active = hit-call score of the fitted dose curve at least 0.9, where 1 is the maximum)
# Outline: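 Transient MRTU transfection of HepG2 (TRANS format, exogenous NR-Gal4 chimera). 24 h dosing. Total RNA → oligo(dT) RT → PCR → 6-FAM labelling → HpaI cut → CE. Gain vs DMSO.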
# [2] = target: Retinoic acid receptor RXR-alpha (Homo sapiens) (UniProt P19793); experiment: ATG_RXRa_TRANS: Attagene TRANS-FACTORIAL HepG2 Assay for human Retinoid X Receptor alpha (RXRa) (AID 2283012; active = hit-call score of the fitted dose curve at least 0.9, where 1 is the maximum)
# Outline: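 HepG2 cells transiently transfected with multiplexed GAL4-UAS reporter units and chimeric NR-GAL4 fusions, dosed 24 h. Reporter mRNA measured by RT-PCR, FAM labelling, HpaI digestion and capillary electrophoresis; gain-of-signal fitted relative to DMSO baseline.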
# [3] = target: human Retinoid X Receptor beta (RXRb), RXRB (gene 6257) (UniProt P28702); experiment: ATG_RXRb_TRANS: Attagene TRANS-FACTORIAL HepG2 Assay for human Retinoid X Receptor beta (RXRb) (AID 2283013; active = hit-call score of the fitted dose curve at least 0.9, where 1 is the maximum)
# Outline: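 HepG2 cells transiently transfected with multiplexed reporter units driven by GAL4-UAS and exogenous chimeric NR-Gal4 proteins; treated 24 h. Reporter mRNA measured by RT-PCR, 6-FAM labelling and capillary electrophoresis; gain-of-signal fitted versus DMSO baseline.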
# [4] = read-out: Interleukin-1 alpha (IL1a), IL1A (gene 3552); experiment: BSK_BE3C_IL1a: BioMAP Diversity Plus: BE3C Assay for Interleukin-1 alpha (IL1a) Biomarker Activity (AID 2283016); settings: primary human bronchial epithelial cells; actives raise or lower the signal
# Outline: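 Human primary bronchial epithelial cells (BE3C system) were dosed with compound and IL-1a measured by ELISA 24 h later. Activity was fitted bidirectionally against DMSO baseline; cytotoxicity was tracked in parallel cultures by SRB total-protein staining.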
# [5] = read-out: Monocyte Chemoattractant Protein-1 (MCP1), CCL2 (gene 6347); experiment: BSK_3C_MCP1: BioMAP Diversity Plus: 3C Assay for Monocyte Chemoattractant Protein-1 (MCP1) Biomarker Activity (AID 2283017); settings: primary human endothelial cells (HUVEC); actives raise or lower the signal
# Outline: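 HUVEC, 3C system; 24 h chemical exposure; MCP-1 by ELISA; bidirectional curve fit vs DMSO baseline.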
# [6] = read-out: Monocyte Chemoattractant Protein-1 (MCP1), CCL2 (gene 6347); experiment: BSK_4H_MCP1: BioMAP Diversity Plus: 4H Assay for Monocyte Chemoattractant Protein-1 (MCP1) Biomarker Activity (AID 2283018); settings: primary human endothelial cells (HUVEC); actives raise or lower the signal
# Outline: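 Human umbilical vein endothelial cells (4H system) dosed with chemical; MCP-1 measured by ELISA 24 h after dosing. Bidirectional curve fitting against DMSO negative control as baseline; parallel SRB total-protein staining tracks overt cytotoxicity.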
# [7] = read-out: Human Leukocyte Antigen - DR isotype (HLADR), HLA-DRA (gene 3122); experiment: BSK_3C_HLADR: BioMAP Diversity Plus: 3C Assay for Human Leukocyte Antigen - DR isotype (HLADR) Biomarker Activity (AID 2283019); settings: primary human endothelial cells (HUVEC); actives raise or lower the signal
# Outline: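 HUVEC, 3C stimulation, 24 h post-dose; HLA-DR by ELISA; bidirectional curve fit vs DMSO baseline; gain or loss of signal scored.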
# [8] = read-out: Interleukin-8 (IL8), CXCL8 (gene 3576); experiment: BSK_3C_IL8: BioMAP Diversity Plus: 3C Assay for Interleukin-8 (IL8) Biomarker Activity (AID 2283020); settings: primary human endothelial cells (HUVEC); actives raise or lower the signal
# Outline: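 Primary human umbilical vein endothelial cells (3C system) were exposed to test chemical for 24 h, then IL-8 was quantified by ELISA. Responses were fitted bidirectionally against DMSO vehicle as baseline.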
# [9] = target: human Vitamin D Receptor (VDR), VDR (gene 7421) (UniProt P11473); experiment: ATG_VDR_TRANS: Attagene TRANS-FACTORIAL HepG2 Assay for human Vitamin D Receptor (VDR) (AID 2283022; active = hit-call score of the fitted dose curve at least 0.9, where 1 is the maximum)
# Outline: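 RT-PCR/capillary electrophoresis read-out of reporter mRNA induction in transiently transfected HepG2; 24 h dosing; chimeric NR-Gal4 (TRANS format); gain-of-signal fit against DMSO baseline.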
# [10] = BSK_3C_SRB: Viability Assessment in the BioMAP Diversity Plus: 3C Assay (AID 2283023); settings: primary human endothelial cells (HUVEC);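 also: cells read 24 h after compound dosing; fitted both ways against DMSO so a hit may be signal rise or drop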
# Outline: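 HUVEC, 24 h post-dose; 10% TCA fix, 0.1% SRB stain, A560 nm. Bidirectional curve fit vs DMSO negative control.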
# [11] = read-out: Matrix Metallopeptidase 1 (MMP1), MMP1 (gene 4312); experiment: BSK_BE3C_MMP1: BioMAP Diversity Plus: BE3C Assay for Matrix Metallopeptidase 1 (MMP1) Biomarker Activity (AID 2283024); settings: primary human bronchial epithelial cells; actives raise or lower the signal
# Outline: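 Primary human bronchial epithelial cells were dosed with test chemicals, and MMP1 levels were measured by ELISA 24 h later. Data were fitted bidirectionally against DMSO as the negative control and activity baseline.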
# [12] = BSK_3C_Vis: BioMAP Diversity Plus: 3C Assay for Morphology Visualization (AID 2283025); settings: primary human endothelial cells (HUVEC);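 also: fitted both ways so gain or loss versus DMSO counts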
# Outline: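 Human umbilical vein endothelial cells in the 3C system were imaged by light microscopy 24 h after chemical dosing to record cell morphology. Activity was fitted bidirectionally against DMSO as negative control and baseline; the endpoint serves as a background control.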
# [13] = read-out: Pselectin, SELP (gene 6403); experiment: BSK_4H_Pselectin: BioMAP Diversity Plus: 4H Assay for Pselectin Biomarker Activity (AID 2283026); settings: primary human endothelial cells (HUVEC); actives raise or lower the signal
# Outline: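 Primary human umbilical vein endothelial cells were exposed to test chemical for 24 h, then cell-surface P-selectin was quantified by ELISA. Activity was fitted bidirectionally against DMSO as negative control and baseline.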
# [14] = BSK_4H_SRB: Viability Assessment in the BioMAP Diversity Plus: 4H Assay (AID 2283027); settings: primary human endothelial cells (HUVEC);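 also: cells exposed to compound for 24 h before staining; curves fitted both ways versus DMSO so AC50 may be loss or gain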
# Outline: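 Absorbance at 560 nm of SRB-stained total protein served as the viability read-out in confluent primary human umbilical vein endothelium 24 h after chemical treatment. Curves were fitted bidirectionally against DMSO as negative control.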
# [15] = BSK_BE3C_SRB: Viability Assessment in the BioMAP Diversity Plus: BE3C Assay (AID 2283028); settings: primary human bronchial epithelial cells;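 as to AC50: fitted both ways so AC50 may mark signal gain or loss versus DMSO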
# Outline: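 Primary human bronchial epithelium; chemical dosing, 24 h; 10% TCA fix, 0.1% SRB stain, A560; bidirectional fit vs DMSO baseline.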
# [16] = read-out: Thrombomodulin, THBD (gene 7056); experiment: BSK_3C_Thrombomodulin: BioMAP Diversity Plus: 3C Assay for Thrombomodulin Biomarker Activity (AID 2283029); settings: primary human endothelial cells (HUVEC); actives raise or lower the signal
# Outline: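 Primary human umbilical vein endothelial cells (3C system) were exposed to chemical for 24 h, then thrombomodulin levels were measured by ELISA. Activity was fitted bidirectionally against the DMSO negative control as baseline.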
# [17] = read-out: Urokinase-type plasminogen activator receptor (uPAR), PLAUR (gene 5329); experiment: BSK_4H_uPAR: BioMAP Diversity Plus: 4H Assay for Urokinase-type plasminogen activator receptor (uPAR) Biomarker Activity (AID 2283030); settings: primary human endothelial cells (HUVEC); actives raise or lower the signal
# Outline: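 HUVEC, 24 h post-dose; uPAR by ELISA; bidirectional fit vs DMSO baseline.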
# [18] = target: human Thyroid Receptor alpha (THRa1), THRA (gene 7067) (UniProt P10827); experiment: ATG_THRa1_TRANS: Attagene TRANS-FACTORIAL HepG2 Assay for human Thyroid Receptor alpha (THRa1) (AID 2283014; active = hit-call score of the fitted dose curve at least 0.9, where 1 is the maximum)
# Outline: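 Transient HepG2 transfection, NR-Gal4 chimera driving GAL4-UAS reporters; 24 h compound exposure; total RNA, oligo(dT) RT, PCR, fluorescent primer extension, capillary electrophoresis. Upward direction vs DMSO control.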
# [19] = read-out: Monokine induced gamma interferon (MIG), CXCL9 (gene 4283); experiment: BSK_3C_MIG: BioMAP Diversity Plus: 3C Assay for Monokine induced gamma interferon (MIG) Biomarker Activity (AID 2283021); settings: primary human endothelial cells (HUVEC); actives raise or lower the signal;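 also: MIG protein level measured by immunoassay in the treated endothelial cultures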
# Outline: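 Primary human umbilical vein endothelial cells in the 3C system were exposed to chemical for 24 h, after which MIG was quantified by ELISA. Activity was fitted bidirectionally against DMSO as negative control and baseline.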
# Sequence of Retinoic acid receptor RXR-alpha (Homo sapiens) (P19793 whole entry, looked up, the tested form may be a part): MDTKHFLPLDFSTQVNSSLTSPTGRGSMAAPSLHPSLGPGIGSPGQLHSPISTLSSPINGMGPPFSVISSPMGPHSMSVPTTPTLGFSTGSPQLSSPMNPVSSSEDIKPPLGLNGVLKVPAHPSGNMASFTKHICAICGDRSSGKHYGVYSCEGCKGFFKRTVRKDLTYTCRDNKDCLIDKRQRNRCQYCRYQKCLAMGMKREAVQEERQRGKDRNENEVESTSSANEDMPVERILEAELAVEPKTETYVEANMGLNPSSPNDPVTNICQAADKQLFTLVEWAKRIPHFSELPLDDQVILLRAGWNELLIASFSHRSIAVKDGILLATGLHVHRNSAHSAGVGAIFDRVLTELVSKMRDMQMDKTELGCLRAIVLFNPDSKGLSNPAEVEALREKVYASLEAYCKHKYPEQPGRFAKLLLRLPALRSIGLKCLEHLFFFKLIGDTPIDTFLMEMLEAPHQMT
# Sequence of human Thyroid Receptor alpha (THRa1), THRA (gene 7067) (P10827 whole entry, looked up, the tested form may be a part): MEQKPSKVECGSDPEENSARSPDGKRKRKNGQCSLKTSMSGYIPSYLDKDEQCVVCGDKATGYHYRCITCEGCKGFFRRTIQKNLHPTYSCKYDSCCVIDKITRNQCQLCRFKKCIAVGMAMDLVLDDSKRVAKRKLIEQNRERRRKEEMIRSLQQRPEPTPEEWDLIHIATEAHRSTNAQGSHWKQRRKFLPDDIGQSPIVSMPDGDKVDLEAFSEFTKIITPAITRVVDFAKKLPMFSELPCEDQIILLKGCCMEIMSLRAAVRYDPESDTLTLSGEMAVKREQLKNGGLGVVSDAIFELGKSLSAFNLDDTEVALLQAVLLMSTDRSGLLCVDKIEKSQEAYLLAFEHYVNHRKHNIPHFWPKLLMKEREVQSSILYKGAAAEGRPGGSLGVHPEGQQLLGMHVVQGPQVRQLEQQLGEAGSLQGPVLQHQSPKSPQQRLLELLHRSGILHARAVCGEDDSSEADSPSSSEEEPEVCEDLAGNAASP
# Sequence of human Vitamin D Receptor (VDR), VDR (gene 7421) (P11473 whole entry, looked up, the tested form may be a part): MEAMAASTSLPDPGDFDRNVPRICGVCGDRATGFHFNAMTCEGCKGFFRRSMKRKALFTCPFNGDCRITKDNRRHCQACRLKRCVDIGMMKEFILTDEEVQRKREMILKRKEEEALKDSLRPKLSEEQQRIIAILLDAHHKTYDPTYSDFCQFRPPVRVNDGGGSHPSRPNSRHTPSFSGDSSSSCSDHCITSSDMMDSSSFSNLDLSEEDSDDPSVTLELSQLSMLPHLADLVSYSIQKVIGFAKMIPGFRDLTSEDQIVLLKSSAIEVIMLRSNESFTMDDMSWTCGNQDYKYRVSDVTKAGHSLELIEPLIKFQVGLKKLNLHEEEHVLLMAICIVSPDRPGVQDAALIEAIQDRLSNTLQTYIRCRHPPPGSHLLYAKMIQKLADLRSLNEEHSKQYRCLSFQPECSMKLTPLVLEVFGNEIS
# Sequence of human Retinoid X Receptor beta (RXRb), RXRB (gene 6257) (P28702 whole entry, looked up, the tested form may be a part): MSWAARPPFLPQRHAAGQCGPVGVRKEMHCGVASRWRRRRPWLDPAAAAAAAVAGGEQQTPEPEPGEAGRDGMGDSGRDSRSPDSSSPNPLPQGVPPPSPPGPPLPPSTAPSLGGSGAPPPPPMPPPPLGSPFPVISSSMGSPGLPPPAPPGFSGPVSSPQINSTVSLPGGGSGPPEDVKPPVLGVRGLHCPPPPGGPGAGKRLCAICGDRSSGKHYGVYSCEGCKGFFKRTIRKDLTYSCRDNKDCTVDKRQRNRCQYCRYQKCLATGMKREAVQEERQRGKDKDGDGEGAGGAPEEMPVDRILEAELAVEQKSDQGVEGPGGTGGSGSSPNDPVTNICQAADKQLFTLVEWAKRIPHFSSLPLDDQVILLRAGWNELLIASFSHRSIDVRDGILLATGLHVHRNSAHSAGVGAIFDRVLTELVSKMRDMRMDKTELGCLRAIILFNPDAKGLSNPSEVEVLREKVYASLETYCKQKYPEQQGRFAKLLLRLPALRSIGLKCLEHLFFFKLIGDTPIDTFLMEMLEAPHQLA
# Sequence of human RAR-related Orphan Receptor gamma (RORg), RORC (gene 6097) (P51449 whole entry, looked up, the tested form may be a part): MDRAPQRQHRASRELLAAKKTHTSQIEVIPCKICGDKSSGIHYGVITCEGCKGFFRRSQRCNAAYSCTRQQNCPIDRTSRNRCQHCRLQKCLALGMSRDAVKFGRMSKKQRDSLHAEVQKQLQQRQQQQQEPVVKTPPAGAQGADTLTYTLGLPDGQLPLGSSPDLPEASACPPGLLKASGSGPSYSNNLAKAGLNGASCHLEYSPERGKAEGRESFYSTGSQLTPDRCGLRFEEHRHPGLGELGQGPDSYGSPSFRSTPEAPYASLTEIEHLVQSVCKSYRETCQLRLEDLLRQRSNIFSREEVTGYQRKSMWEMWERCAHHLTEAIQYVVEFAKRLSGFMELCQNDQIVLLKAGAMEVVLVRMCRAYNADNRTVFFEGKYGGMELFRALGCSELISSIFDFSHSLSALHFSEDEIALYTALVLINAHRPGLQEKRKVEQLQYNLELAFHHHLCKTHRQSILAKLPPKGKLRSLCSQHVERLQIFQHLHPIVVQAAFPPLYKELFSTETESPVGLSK
smiles,measurement,setting,value
CCCCCCCCCC(=O)OCC,outcome,[1],inactive
same,outcome,[2],inactive
same,AC50,[3],100 µM (active)
same,AC50,[4],20 µM (active)
same,AC50,[5],32 µM (active)
same,AC50,[6],29.7 µM (active)
same,AC50,[7],14.4 µM (active)
same,AC50,[8],33.2 µM (active)
same,outcome,[9],inactive
same,AC50,[10],32 µM (active)
same,outcome,[11],inactive
same,AC50,[12],14.1 µM (active)
same,AC50,[13],30.9 µM (active)
same,AC50,[14],31.5 µM (active)
same,outcome,[15],inactive
same,AC50,[16],29.7 µM (active)
same,AC50,[17],20 µM (active)
CCOc1ccc(NC(C)=O)cc1,outcome,[1],inactive
same,outcome,[2],inactive
same,outcome,[18],inactive
CC/C(=C(\c1ccccc1)c1ccc(OCCN(C)C)cc1)c1ccccc1,outcome,[1],inactive
same,outcome,[2],inactive
same,outcome,[3],inactive
same,outcome,[18],inactive
same,AC50,[4],13.2 µM (active) and 8.83 µM (active)
same,AC50,[5],7.95 µM (active) and 8.84 µM (active)
same,AC50,[6],11.5 µM (active) and 8.4 µM (active)
same,AC50,[7],9.16 µM (active) and 7.07 µM (active)
same,AC50,[8],8.78 µM (active) and 8.48 µM (active)
same,AC50,[10],5.32 µM (active) and 6.55 µM (active)
same,AC50,[11],10.1 µM (active) and 12.3 µM (active)
same,AC50,[12],4.76 µM (active) and 5.36 µM (active)
same,AC50,[13],7.7 µM (active) and 8.24 µM (active)
same,AC50,[14],6.19 µM (active) and 8.06 µM (active)
same,AC50,[15],4.81 µM (active) and 5.24 µM (active)
same,AC50,[16],12.6 µM (active)
same,outcome,[16],inactive
same,AC50,[17],5.66 µM (active) and 7.14 µM (active)
N#CCCNCCC#N,outcome,[1],inactive
same,outcome,[2],inactive
same,outcome,[3],inactive
same,outcome,[9],inactive
O=C(c1ccc(OCCN2CCCCC2)cc1)c1c(-c2ccc(O)cc2)sc2cc(O)ccc12,outcome,[1],inactive
same,outcome,[2],inactive
same,outcome,[3],inactive
same,AC50,[18],8.22 µM (active) and 15 µM (active) and 11.1 µM (active)
same,outcome,[18],inactive
same,AC50,[4],31.2 µM (active)
same,AC50,[5],27.3 µM (active)
same,AC50,[6],22.1 µM (active)
same,AC50,[7],17.4 µM (active)
same,AC50,[8],20 µM (active)
same,outcome,[9],inactive
same,AC50,[10],18.8 µM (active)
same,AC50,[11],32.2 µM (active)
same,AC50,[12],22.3 µM (active)
same,AC50,[13],25.2 µM (active)
same,AC50,[14],33.2 µM (active)
same,AC50,[15],38.1 µM (active)
same,outcome,[16],inactive
same,AC50,[17],25.3 µM (active)
C=C1CC/C=C(\C)CC[C@@H]2[C@@H]1CC2(C)C,outcome,[1],inactive
same,outcome,[2],inactive
same,AC50,[3],19.4 µM (active)
same,outcome,[4],inactive
same,AC50,[5],31.5 µM (active)
same,AC50,[6],29.1 µM (active)
same,AC50,[7],28.7 µM (active)
same,AC50,[8],30.6 µM (active)
same,AC50,[19],36.6 µM (active)
same,outcome,[9],inactive
same,AC50,[10],29.8 µM (active)
same,AC50,[11],20 µM (active)
same,AC50,[12],14.5 µM (active)
same,AC50,[13],29.1 µM (active)
same,AC50,[14],31.9 µM (active)
same,outcome,[15],inactive
same,outcome,[16],inactive
same,AC50,[17],33.2 µM (active)
